Hits are enriched below; roughly 2.4% of the tested compounds scored in any of these assays.
TDP1 inh: TDP1 (human) enzyme inhibition; Q9NUW8; recombinant TDP1, AlphaScreen DNA substrate cleavage; Potency, µM (highest dose often 130 µM), inactives show at the top dose activity change, negative = inhibition, actives largely listed as inhibitors; hit rate 0.28% among 350,000; note: potency is the fitted concentration of half-maximal effect; % is set by controls: 0 for no effect and ±100 for the full control effect; nearly all actives have a fitted effect of over 40% in size
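Here, a 5' biotin and 3' phosphotyrosine-FITC DNA oligonucleotide reports Tdp1 activity: intact substrate bridges AlphaScreen beads, while cleavage leaves a 3' phosphate and drops signal. All incubations at room temperature.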
POLI inh: inhibitors of human DNA polymerase iota; Q9UNA4; Potency, µM (titrated, usually from 115 µM), inactives show at the top dose activity, negative = inhibition, hits mostly inhibitors; hit rate 1% among 390,000; Pol iota fluorescent replication assay, 10 min; note: potency is the fitted concentration of half-maximal effect
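Fluorescent replication assay read twice, at 0 min and 10 min after adding 50 nM (final) substrate. Enzyme (10 nM) and compounds were first incubated 15 min at room temperature; enzyme-free buffer wells were negative controls.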
POLB inh: inhibitors of human DNA polymerase beta; Pol beta primer extension/strand displacement, fluorescence kinetic; hit rate 1.3% among 340,000; AID 485314; P06746; Potency, µM (titrated, usually from 114 µM), without a hit: at the highest dose activity change, negative = inhibition, most hits filed as inhibitors; note: potency is the fitted concentration of half-maximal effect; % is set by controls: 0 for no effect and ±100 for the full control effect
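Curves were derived by four-parameter Hill fits of normalized qHTS data. The kinetic fluorescent primer-extension read was taken at 0 and 10 min after 50 nM substrate, following a 15 min room-temperature preincubation of 10 nM enzyme with compounds.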
Pol eta inh-1: DNA polymerase eta (human) inhibition; AID 588591; recombinant Pol eta, fluorescent DNA replication assay; Q9Y253; Potency, µM (highest dose often 114 µM), for the others: at the highest dose activity change, negative = inhibition, hits mostly inhibitors; hit rate 1.2% among 390,000; note: potency is the fitted concentration of half-maximal effect; % is set by controls: 0 for no effect and ±100 for the full control effect
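Pol eta at 10 nM preincubated with compounds 15 min at room temperature; reaction started with fluorescent substrate (50 nM final) and read kinetically at 0 and 10 min.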
Pol kappa inh-1: DNA polymerase kappa (human) inhibition; purified Pol kappa, fluorescent DNA synthesis assay, 10 min; AID 588579; Q9UBT6; hit rate 0.53% among 400,000; Potency, µM (series often up to 107 µM), inactives show top-dose activity, negative = inhibition, actives largely listed as inhibitors; note: potency is the fitted concentration of half-maximal effect; % is set by controls: 0 for no effect and ±100 for the full control effect
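Pol kappa 10 nM + cpd, 15 min RT; start w/ substrate 50 nM final; fluorescence kinetic read, 0 and 10 min. Neg ctrl: buffer, no enzyme.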
FEN1 inhibitor: human FEN1 inhibition; P39748; Recombinant FEN1 flap cleavage, fluorescence, 15 min; Potency, µM (doses to about 114 µM), for inactives: at the top dose activity change, negative = inhibition, actives largely listed as inhibitors; hit rate 0.35% among 390,000; AID 588795; note: potency is the fitted concentration of half-maximal effect; % is set by controls: 0 for no effect and ±100 for the full control effect; nearly all actives have a fitted effect of over 65% in size
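With each library titrated from low to high concentration, compounds met 10 nM FEN1 for 15 min at room temperature before 50 nM substrate was added; readings at 0 and 15 min fed four-parameter Hill curve fits.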
TbPGK inh: validation of Trypanosoma brucei phosphoglycerate kinase inhibitors; shares compounds with Pol kappa inh-1; TbPGK coupled GAPDH assay, Kinase-Glo luminescence; Potency, µM (series often up to 57.5 µM), for inactives: top-dose activity change, negative = inhibition, most hits filed as inhibitors; hit rate 79% among 500; note: potency is the fitted concentration of half-maximal effect; % is set by controls: 0 for no effect and ±100 for the full control effect; nearly all actives have a fitted effect of over 65% in size
Target sequence (P07378 whole entry, looked up): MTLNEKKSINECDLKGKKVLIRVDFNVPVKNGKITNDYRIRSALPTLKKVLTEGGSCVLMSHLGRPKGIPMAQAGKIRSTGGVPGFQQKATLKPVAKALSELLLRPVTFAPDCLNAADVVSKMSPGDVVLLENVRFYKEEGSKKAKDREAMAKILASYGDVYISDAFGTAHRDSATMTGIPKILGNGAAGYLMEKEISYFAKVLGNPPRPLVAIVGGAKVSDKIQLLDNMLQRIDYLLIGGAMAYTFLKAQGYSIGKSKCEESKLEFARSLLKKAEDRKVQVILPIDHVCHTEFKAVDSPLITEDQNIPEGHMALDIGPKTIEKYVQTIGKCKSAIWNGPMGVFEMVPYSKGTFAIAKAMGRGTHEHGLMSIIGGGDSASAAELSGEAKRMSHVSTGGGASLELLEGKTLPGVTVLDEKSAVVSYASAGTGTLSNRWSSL
Pol iota confirm: Inhibitors of human DNA polymerase iota, confirmation | shares compounds with Pol kappa inh-1 | hit rate 77% among 1,500 | Potency, µM, actives largely listed as inhibitors | Pol iota primer extension, TAMRA/BHQ fluorescence; note: potency is the fitted concentration of half-maximal effect
GALK inh confirm: galactokinase (human) inhibition, confirmation | hit rate 70% among 150 | Potency, µM (titrated, usually from 115 µM), for inactives: at the highest dose activity, negative = inhibition, actives largely listed as inhibitors | shares compounds with Pol eta inh-1 | purified GALK, Kinase-Glo ATP depletion luminescence
GALK redox cs: generates H2O2 by redox cycling, flagging GALK artifacts; shares compounds with Pol eta inh-1; Potency, µM (series often up to 115 µM), without a hit: top-dose activity change, negative = H2O2 signal, most hits filed as inhibitors; hit rate 40% among 150; Phenol red-HRP H2O2 redox cycling, absorbance 600 nm
HEK293 viability: counter-screen for GALK inhibitors: HEK293 cell cytotoxicity; hit rate 10% among 170; HEK-293 viability, ATP luminescence (CellTiter-Glo), 24/48 h; Potency, µM (series often up to 46.1 µM), for inactives: top-dose activity change, negative = cytotoxicity, hits mostly inhibitors; shares compounds with Pol eta inh-1; note: potency is the fitted concentration of half-maximal effect; % is set by controls: 0 for no effect and ±100 for the full control effect
Pol kappa inh-2: confirmation of human DNA polymerase kappa inhibitors. Potency, µM, most hits filed as inhibitors. hit rate 76% among 920. shares compounds with Pol eta inh-1. purified Pol-kappa, fluorescent strand-displacement substrate; note: potency is the fitted concentration of half-maximal effect
Pol eta inh-2: confirmation of human DNA polymerase eta inhibitors; shares compounds with Pol eta inh-1; Pol eta primer extension, TAMRA/BHQ fluorescence, 10 min; Potency, µM, hits mostly inhibitors; hit rate 64% among 2,600; AID 720502; note: potency is the fitted concentration of half-maximal effect
* = called active by the depositor; ? = inconclusive; / = not tested or not shown; [ ] = remark or other dose. Calls come from the whole dose curve; as a rule, active = well fitted curve in the direction sought with a large enough effect; inconclusive = small, poorly fitted or top-dose-only effect, or another doubt; inactive = no such curve, though single readings can be large; an effect the other way counts as inactive or inconclusive.

SMILES	TDP1 inh	POLI inh	POLB inh	Pol eta inh-1	Pol kappa inh-1	FEN1 inhibitor	Pol iota confirm	Pol eta inh-2	others
CS(=O)(=O)Nc1cccc(-c2cc(F)c(S(=O)(=O)N3CCN(S(=O)(=O)c4ccc5c(c4)OCCO5)CC3)cc2F)c1	-5%	/	/	/	/	/	/	/
N#Cc1c(N2CCCC2)nc(N)c2c(N)nc(N3CCCC3)cc12	10%	2.5µM*	?	2.8µM*	-16%	?	38*	60*	GALK inh confirm=2.1µM*;GALK redox cs=1.9µM*;HEK293 viability=-2%
O=C1/C(=C/c2ccc(O)c(O)c2)Oc2cc(O)ccc21	/	?	-30%	20µM*	28µM*	?	24*	34*
C=CCn1c(SCC(=O)c2ccc(O)c(O)c2)nnc1-c1cccnc1	-8%	7.1µM*	1.3µM*	4µM*	28µM*	?	34*	27*	TbPGK inh=3.7µM*
C[C@@H](C1[C@@H](O)CC2C3C=CC4C[C@@H](O)CC[C@]4(C)[C@H]3CC[C@@]21C)[C@@H]1CCCCN1 (stereo not given in full)	4%	/	/	/	/	/	/	/
O=C(NCc1nc2ccccc2[nH]1)c1ccc(S(=O)(=O)N2CCOCC2)cc1	-3%	4%	3%	-9%	-13%	-2%	/	/	TbPGK inh=-3%
CN(C)c1ccc(N/C=C/C(=O)c2ccco2)cc1	2%	?	?	-15%	-7%	5%	/	/	TbPGK inh=10µM*
CN(C)C(=O)COC(=O)c1ccc(S(=O)(=O)NCc2ccco2)cc1	/	?	25µM*	22µM*	?	16%	60*	38*
CC1=CC2=NC(=O)/C(=C/c3coc4ccc(Cl)cc4c3=O)C(=N)N2O1	7%	39%	?	?	-16%	11%	/	/
CCc1c(C)sc(NC(=O)c2cc3nc(-c4ccc(OC)cc4)cc(C(F)(F)F)n3n2)c1C(=O)OC	1%[12.3 µM]	47%	13%	-10%	16%	-2%	/	/
CC(=O)N1CCCc2cc(S(=O)(=O)NCc3ccccc3Cl)ccc21	0%	0%	0%	1%	0%[60.1 µM]	3%	/	/
Cn1c(SCC(=O)c2ccc3c(c2)Cc2ccccc2-3)nnc1-c1ccccc1	-8%	?	?	8.9µM*	-6%	-6%	42*	/
C=C1C=C(C)n2ncc(C(=O)NCCCCCC)c2N1	/	28%	/	/	2%	-7%	/	/
CCOc1ccc(NC(=O)CN(C)C(=O)c2cc3c(s2)CCC3)cc1OCC	/	/	/	3.5µM*	/	/	17*	34*	Pol kappa inh-2=19*
CNC(=O)C1CCC(Cn2c(=O)c3sccc3n(CC(=O)Nc3cc(C)cc(C)c3)c2=O)CC1 (stereo not given)	10%	3%	2%	3%	6%	24%	/	/	TbPGK inh=-28%
Nc1c(C(=O)O)cnc2c(-c3ccc(Cl)cc3)cnn12	6%	37%	3%	-16%	-6%	-17%	/	/	TbPGK inh=?
Cc1ccc(NC(=O)COC(=O)CCc2c(C)nc3nc(N)nn3c2C)cc1C	3%	-12%	/	-6%	-7%	-1%	/	/
Cc1[nH][nH]c(=O)c1C(c1ccc(-c2ccccc2C(=O)O)o1)c1c(C)[nH][nH]c1=O	/	10µM*	10µM*	11µM*	?	1%	47*	27*	GALK inh confirm=-11%;GALK redox cs=6.7µM*;HEK293 viability=6%
O=C(Nc1ccc2[nH]c(=O)[nH]c2c1)c1cccc([N+](=O)[O-])c1	/	-2%	6%	-1%	-21%	-6%	/	/
O=C(CCc1ccco1)CCc1ccco1	/	25µM*	/	?	?	-16%	?	76*	Pol kappa inh-2=34*
O=C1C(=Cc2cccc(O)c2O)SC(=S)N1CCCN1CCOCC1	/	/	/	20µM*	/	/	?	?
NC1=NC(c2cccc(Cl)c2)N(CCc2ccc(F)cc2)C(N)=N1 (stereo not given)	/	9%	21%	-2%	-19%	-1%	/	/
NC(=O)c1ccc(NC(=O)CSc2nnc(-c3ccncc3)n2Cc2ccco2)cc1	1%	55%	?	3%	-25%	0%	/	/
Cc1nn(-c2ccc(F)cc2)c(-n2cccc2)c1C(=O)NCCc1ccc(Cl)cc1	0%	22%	1%	-12%	-23%	-5%	/	/
O=C(c1cccc(-n2cccc2)c1)N1CCN(S(=O)(=O)c2c(F)cccc2F)CC1	3%	22µM*	?	20µM*	?	-13%	67*	76*
SMILES	TDP1 inh	POLI inh	POLB inh	Pol eta inh-1	Pol kappa inh-1	FEN1 inhibitor	Pol iota confirm	Pol eta inh-2	others
Cc1ccc(NC(=O)CN2C(=O)S/C(=C\c3cccn3-c3cccc(C(=O)O)c3)C2=O)c(C)c1	50µM*	?	10µM*	3.5µM*	?	?	/	/	TbPGK inh=9.2µM*
Cc1ccc(S(=O)(=O)N(CC(=O)Nc2ccccc2)C(=O)N2CCN(C)CC2)cc1	2%	19%	/	-2%	-13%	-2%	/	/
CCc1nnc(NC(=O)C(=O)c2cc(C)n(-c3ccccc3)c2C)s1	9%	-21%	15%	50µM*	-5%	-3%	?	85*	Pol kappa inh-2=13*
N/C(=N\OC(=O)c1cccc(Cl)c1)c1ccccn1	3%	137%	35%	-5%	-11%	-1%	/	/
Cc1ccc(/C=N/N2CCCCC2)o1	5%	-5%	4%	-9%	-9%	-1%	/	/	TbPGK inh=0%
O=C(COC(=O)c1n[nH]c2ccccc12)NC(=O)NC1CCCC1	0%	-2%	15%	4%	-1%	4%	/	/

High-throughput results as filed in PubChem.
